In PubChem BioAssay (NCATS):
Several values for one entry are separate records, joined by “and”; a condition that tells them apart may be missing. Equal entries are not always repeated. Results filed as inconclusive are left out. Activity calls are given as the source filed them. Unless noted, calls come from the whole dose curve.

Legend:
[1] = qHTS assay for small molecule agonists of retinoid X receptor alpha signaling (AID 588544); conditions: HEK293T RXRa-UAS-bla, beta-lactamase reporter, 18 h; 530 nm emission;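 for activation: 0% = DMSO basal wells and 100% = reference agonist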
[2] = target: Retinoic acid receptor RXR-alpha (Homo sapiens) (UniProt P19793); experiment: as above; conditions: HEK293T RXRa-UAS-bla, beta-lactamase reporter, 18 h; series mostly up to 76.7 µM
Retinoic acid receptor RXR-alpha (Homo sapiens), sequence (P19793 whole entry, looked up): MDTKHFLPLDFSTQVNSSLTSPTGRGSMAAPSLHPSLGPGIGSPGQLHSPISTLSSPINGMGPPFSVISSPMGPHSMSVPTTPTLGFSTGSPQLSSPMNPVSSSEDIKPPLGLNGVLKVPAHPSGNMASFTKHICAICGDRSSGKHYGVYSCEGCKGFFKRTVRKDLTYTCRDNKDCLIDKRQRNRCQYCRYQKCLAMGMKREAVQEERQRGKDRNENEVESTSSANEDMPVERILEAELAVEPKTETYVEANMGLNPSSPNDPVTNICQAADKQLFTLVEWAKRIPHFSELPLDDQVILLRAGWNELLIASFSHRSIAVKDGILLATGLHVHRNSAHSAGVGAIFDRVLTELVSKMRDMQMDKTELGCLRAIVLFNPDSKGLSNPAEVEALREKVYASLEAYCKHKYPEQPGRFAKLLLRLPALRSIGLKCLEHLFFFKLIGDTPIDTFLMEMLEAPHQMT

[3] = target: Thyroid hormone receptor beta (Homo sapiens) (UniProt P10828); experiment: qHTS assay for small molecule agonists of thyroid hormone receptor beta signaling (AID 588545); conditions: TR-UAS-bla GripTite HEK 293, beta-lactamase ratio, agonist mode, 18 h, percent of T3 response, DMSO as zero; series mostly up to 76.7 µM
Thyroid hormone receptor beta (Homo sapiens), sequence (P10828 whole entry, looked up): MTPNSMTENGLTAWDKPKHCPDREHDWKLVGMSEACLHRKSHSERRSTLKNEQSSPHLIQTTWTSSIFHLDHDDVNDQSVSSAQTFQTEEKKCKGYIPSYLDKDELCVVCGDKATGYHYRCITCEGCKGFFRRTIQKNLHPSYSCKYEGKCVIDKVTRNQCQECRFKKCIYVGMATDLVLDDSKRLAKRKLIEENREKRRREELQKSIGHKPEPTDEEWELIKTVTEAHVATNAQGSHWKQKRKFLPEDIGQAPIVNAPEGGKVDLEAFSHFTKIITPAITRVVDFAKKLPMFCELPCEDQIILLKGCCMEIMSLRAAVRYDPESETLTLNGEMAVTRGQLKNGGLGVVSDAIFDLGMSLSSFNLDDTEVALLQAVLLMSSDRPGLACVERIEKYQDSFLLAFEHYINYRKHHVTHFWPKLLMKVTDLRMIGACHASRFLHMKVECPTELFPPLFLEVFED
Method in brief: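 In this cell-based screen, titrated compounds act on HEK 293 cells held in medium with 2% charcoal/dextran FBS, NEAA and pyruvate for 18 hrs at 37 C. Responses are expressed relative to T3 (10 nM) as 100% and basal DMSO as 0%.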

[4] = qHTS assay for small molecule antagonists of retinoid X receptor alpha signaling (AID 588546; active = well fitted inhibition curve with a large enough effect in the signal ratio, with a control signal flat, not every such curve was filed as active; the % refers to the signal ratio;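 note: cells stimulated with 9-cis-retinoic acid as agonist; % is set by controls: 0 for no effect and ±100 for the full control effect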); conditions: HEK293T RXRa-UAS-bla, beta-lactamase ratio, antagonist mode; measured here: W530 green channel, cytotoxicity proxy
Method in brief: (§1)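 Beta-lactamase reporter inhibition, read as CCF4 fluorescence ratio (ex 405, em 460/530 nm) after 2 h at RT. HEK293T UAS-bla cells, 2500/well, were stimulated with 9-cis-RA at 500 or 100 nM final alongside test compound for 18 h at 37 C.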

[5] = target: Retinoic acid receptor RXR-alpha (Homo sapiens) (UniProt P19793); experiment: as above; conditions: HEK293T RXRa-UAS-bla, beta-lactamase ratio, antagonist mode
Method in brief: as §1

[6] = target: Thyroid hormone receptor beta (Homo sapiens) (UniProt P10828); experiment: qHTS assay for small molecule antagonists of thyroid hormone receptor beta signaling (AID 588547; active = well fitted inhibition curve with a large enough effect in the signal ratio, with a control signal flat, not every such curve was filed as active; the % refers to the signal ratio;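 note: cells stimulated with 0.4 nM T3 agonist during compound exposure; % is set by controls: 0 for no effect and ±100 for the full control effect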); conditions: TR-UAS-bla HEK293, beta-lactamase ratio, antagonist mode, 18 h
Method in brief: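 TR-UAS-bla GripTite HEK293 cells in 2% charcoal/dextran FBS medium; compounds 0.59 nM to 92 uM with T3 at 0.4nM final, 18 h at 37 C. Beta-lactamase read by CCF4 fluorescence (460/530 nm); Hill fits gave IC50 and efficacy.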

[7] = target: Voltage-gated inwardly rectifying potassium channel KCNH2 (Homo sapiens) (UniProt Q12809); experiment: qHTS Assay for Small Molecule Inhibitors of the Human hERG Channel Activity (AID 588834; active = well fitted inhibition curve with a large enough effect;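 note: top concentration of the series differs between compounds; % is set by controls: 0 for no effect and ±100 for the full control effect; lower thallium flux fluorescence means stronger hERG block; nearly all actives have a fitted effect of over 50% in size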); conditions: U2OS BacMam hERG, FluxOR thallium flux fluorescence; series mostly up to 92.2 µM
Voltage-gated inwardly rectifying potassium channel KCNH2 (Homo sapiens), sequence (Q12809 whole entry, looked up): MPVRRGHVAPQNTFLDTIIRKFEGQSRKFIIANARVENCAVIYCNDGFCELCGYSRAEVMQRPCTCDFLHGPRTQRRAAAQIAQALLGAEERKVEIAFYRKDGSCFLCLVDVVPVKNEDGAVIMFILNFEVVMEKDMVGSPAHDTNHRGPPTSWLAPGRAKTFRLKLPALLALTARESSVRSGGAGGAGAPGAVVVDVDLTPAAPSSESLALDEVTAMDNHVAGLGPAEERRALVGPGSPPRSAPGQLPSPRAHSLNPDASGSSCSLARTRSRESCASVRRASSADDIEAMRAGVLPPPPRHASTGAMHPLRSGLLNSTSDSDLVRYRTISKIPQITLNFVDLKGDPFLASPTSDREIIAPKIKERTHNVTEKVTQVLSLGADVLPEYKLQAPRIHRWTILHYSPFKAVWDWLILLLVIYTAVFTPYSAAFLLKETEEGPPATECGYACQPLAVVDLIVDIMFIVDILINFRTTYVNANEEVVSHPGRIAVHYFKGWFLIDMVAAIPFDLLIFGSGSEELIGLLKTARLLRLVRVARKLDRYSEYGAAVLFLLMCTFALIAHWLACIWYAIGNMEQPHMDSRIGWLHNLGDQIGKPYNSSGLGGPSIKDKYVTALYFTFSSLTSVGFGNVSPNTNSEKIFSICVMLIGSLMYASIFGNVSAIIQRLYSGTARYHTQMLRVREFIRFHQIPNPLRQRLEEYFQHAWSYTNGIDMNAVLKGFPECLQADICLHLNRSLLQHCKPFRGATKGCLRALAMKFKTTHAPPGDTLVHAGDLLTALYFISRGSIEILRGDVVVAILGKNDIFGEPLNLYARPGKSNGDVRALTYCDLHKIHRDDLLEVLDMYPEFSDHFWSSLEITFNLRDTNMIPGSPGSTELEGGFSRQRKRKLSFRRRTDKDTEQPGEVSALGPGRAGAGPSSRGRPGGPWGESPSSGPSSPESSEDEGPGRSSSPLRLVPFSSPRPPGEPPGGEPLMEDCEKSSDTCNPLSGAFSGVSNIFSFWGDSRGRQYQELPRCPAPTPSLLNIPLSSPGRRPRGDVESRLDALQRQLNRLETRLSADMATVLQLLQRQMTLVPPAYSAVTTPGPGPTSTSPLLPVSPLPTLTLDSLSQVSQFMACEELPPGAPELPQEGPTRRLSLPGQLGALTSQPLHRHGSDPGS
Method in brief: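 Kinetic FDSS fluorescence; U2OS + hERG BacMam (~100 virus particles/cell); FluxOR Tl+ flux; ~10 min cpd; AC50 (Hill).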

[8] = qHTS assay for small molecule activators of the nuclear factor-kappa B (NF-kB) signaling pathway (AID 651749; active = well fitted activation curve with a large enough effect in the signal ratio; the % refers to the signal ratio; note: % of control where 0% means no effect); conditions: NF-kB-bla ME-180 cells, beta-lactamase FRET ratio, 16 h; stronger effect = higher value
Method in brief: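 Incubation lasted 16 hr at 37C in 5% CO2 after 23 nL compound addition to ME-180 NF-kB-bla cells. Activation appears as beta-lactamase-mediated FRET loss.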

[9] = qHTS assay for small molecule agonists of the antioxidant response element (ARE) signaling pathway (AID 651741; active = well fitted activation curve with a large enough effect in the signal ratio; the % refers to the signal ratio; note: % of control where 0% means no effect); conditions: HepG2 ARE-bla reporter, beta-lactamase FRET ratio, 16 h; series mostly up to 96 µM
Method in brief: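 HepG2 ARE-bla cells plated at 2,000 cells/well and incubated 5 h at 37 C/5% CO2 received 23 nL compound in DMSO. After 16 h at 37 C, LiveBLAzer B/G FRET substrate was applied for 2 h at room temperature and fluorescence read.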

[10] = qHTS assay for small molecule activators of the p53 signaling pathway (AID 651743; active = well fitted activation curve with a large enough effect in the signal ratio, not every such curve was filed as active; the % refers to the signal ratio; note: % of control where 0% means no effect); conditions: HCT-116 p53RE-bla, beta-lactamase FRET ratio, 16 h; stronger effect = higher value
Method in brief: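 HCT-116 p53RE-bla, 4,000 cells/well; 5 h settle; cpd/DMSO 16 h, 37 C; LiveBLAzer B/G 2 h RT; fluorescence intensity.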

SMILES | max response [1] | outcome [2] | outcome [3] | max response [4] | max response [5] | activity change % (negative = inhibition) [6] | Potency [7] | activation [8] | Potency [9] | activation [10]
C/C(C=O)=C/c1ccccc1 | -15.6% | inactive | inactive | 2.35% | -7.56% (inactive) | -5.38% (inactive) | inactive | -1.45% (inactive) | – | –
CCC(C)(C)C(=O)O | -9.68% | inactive | inactive | -3.08% | 6.62% (inactive) | -3.87% (inactive) | – | – | inactive | 0.0165% (inactive)
Cc1ccc(C#N)cc1 | 3.27% | inactive | inactive | -3.82% | 0.597% (inactive) | 4.16% (inactive) | inactive | 0.0681% (inactive) | – | –
CCCCCCCCCCCCC1CO1 (stereo not drawn) | -5.24% | inactive | inactive | -6.03% | 7.51% (inactive) | -0.964% (inactive) | inactive | 0.702% (inactive) | – | –
BrC(Br)C(Br)Br | -10.8% | inactive | inactive | -6.63% | -0.43% (inactive) | 0.66% (inactive) | inactive | 2.53% (inactive) | – | -2.69% (inactive)
Cc1c(N)cccc1N | -3.37% | inactive | inactive | -4.94% | -6.28% (inactive) | -2.96% (inactive) | inactive | -1.33% (inactive) | – | –
O=C(O)c1ccc(CO)o1 | -7.5% | inactive | inactive | -4.49% | -4.1% (inactive) | -7.49% (inactive) | inactive | 0.608% (inactive) | – | -2.63% (inactive)
O=C1OC(=O)c2c(Br)c(Br)c(Br)c(Br)c21 | -2.51% and -8.84% | inactive | inactive | -0.218% and -8.01% | 6.1% (inactive) and -5.43% (inactive) | 7.07% (inactive) and -6.85% (inactive) | inactive | 0.149% (inactive) and 3.05% (inactive) | – | –
CCOc1cccc(N)c1 | -8.66% | inactive | inactive | 5.53% | -4.73% (inactive) | -0.0909% (inactive) | inactive | -0.866% (inactive) | – | 0.42% (inactive)
O=[N+]([O-])c1c(Cl)cc(Cl)cc1Cl | -6.72% | inactive | inactive | -2.99% | 8.69% (inactive) | 3.07% (inactive) | inactive | -0.147% (inactive) | – | 1.35% (inactive)
O=[N+]([O-])c1ccc(NCCO)c(OCCO)c1 | 4.58% | inactive | inactive | -6.21% | -6.4% (inactive) | -13.2% (inactive) | inactive | – | – | -3% (inactive)
O=C(O)c1ccc(Cl)cc1Cl | -11.4% | inactive | inactive | -6.82% | 2.21% (inactive) | -8.73% (inactive) | inactive | -0.499% (inactive) | – | -4.73% (inactive)
Nc1cccc(N)c1 | 0.0667% | inactive | inactive | 1.75% | -3.92% (inactive) | -1.36% (inactive) | inactive | -0.628% (inactive) | – | -1.04% (inactive)
COC(=O)CCCC(=O)OC | -5.09% | inactive | inactive | -9.56% | -11% (inactive) | -27% (inactive) | inactive | -0.14% (inactive) | – | -1.04% (inactive)
CC(=C/C=C/C(C)=C/C=C/C=C(C)/C=C/C=C(C)/C=C/C(=O)O)/C=C/C(=O)O | -15.4% | inactive | inactive | -2.63% | -3.15% (inactive) | -8.7% (inactive) | inactive | -0.299% (inactive) | – | -0.825% (inactive)
CC(=O)Nc1cccc(N)c1 | -8.93% | inactive | inactive | -0.371% | 6.6% (inactive) | -3.78% (inactive) | inactive | 0.511% (inactive) | – | 1.81% (inactive)
O=C(O)c1ccccc1[N+](=O)[O-] | -10.1% | inactive | inactive | -4.69% | 2.43% (inactive) | 6.51% (inactive) | inactive | 0.408% (inactive) | – | 2% (inactive)
CNC(=O)N(c1ccccc1)c1ccccc1 | -17.1% | inactive | inactive | 12.2% | -3.69% (inactive) | 10.1% (inactive) | inactive | 0.192% (inactive) | – | 0.514% (inactive)
CNc1ccc([N+](=O)[O-])cc1 | 3.4% | inactive | inactive | 8.47% | 0.864% (inactive) | 2.18% (inactive) | inactive | -1.5% (inactive) | – | –
ClC/C=C/CCl | -8.83% | inactive | inactive | -5.15% | 0.33% (inactive) | 19.3% (inactive) | inactive | – | – | -2.54% (inactive)
Cc1ccco1 | -10.8% | inactive | inactive | -5.98% | 5.14% (inactive) | 12.3% (inactive) | inactive | -0.364% (inactive) | – | 2.07% (inactive)
Cc1ccc(Cl)cc1N | 3.01% | inactive | inactive | -7.87% | 0.248% (inactive) | -4.43% (inactive) | inactive | 0.369% (inactive) | – | 0.545% (inactive)
CCOc1cc(OCC)c(C(C)=O)cc1OCC | 4.48% | inactive | inactive | 1.94% | 7.64% (inactive) | -7.72% (inactive) | inactive | 2.04% (inactive) | – | -3.93% (inactive)
